Results on four compounds are retold here after PubChem BioAssay.

A word on the inhibition: it is the change of the read-out against control, counted positive when it falls.

The nature of assay [1]: yeast TOR pathway RPL19A-GFP modulators, primary screen, cell-based, S. cerevisiae, multiplex flow cytometry (AID 1862; in the data active = percent of DMSO control GFP below about 86%;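 also: lower values mimic rapamycin by blocking the RPL19A rise seen in DMSO cells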). Conditions: S. cerevisiae RPL19A-GFP strain, flow cytometry fluorescence, 3 h; at 10 µM; stronger effect = lower value. A general note: Flow cytometry measures light scatter and fluorescence of single cells or particles in a stream.
Assay [2] is described as follows: modulators of MEP2-GFP levels in yeast, primary screen, S. cerevisiae, multiplex flow cytometry (AID 1867;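 active = GFP response, as percent of the DMSO control, above the screen-wide mean plus 3 SD, about 139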;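 also: median GFP channel fluorescence of barcode-gated MEP2-GFP cells measured by flow cytometry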). Conditions: S. cerevisiae MEP2-GFP strain, 3 h, at 10 µM, stronger effect = higher value, 100% means same as DMSO wells.
Assay [3] is described as follows: modulators of CIT2-GFP expression in yeast, primary screen, S. cerevisiae, GFP fusion, multiplex flow cytometry (AID 1870;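 active = percent response above a set limit, the screen-wide mean plus 3 SD, cut at about 130% in these data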;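 also: barcoded CIT2-GFP strain pooled with four other GFP strains with rapamycin as positive control; median GFP fluorescence per well over plate mean of DMSO wells so 100% = DMSO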). To be noted: 3 h, at 10 µM, stronger effect = higher value.
A short description of assay [4]: modulators of LAP4-GFP expression in yeast, primary screen, S. cerevisiae, multiplex flow cytometry (AID 1873;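 active = GFP signal, as percent of the solvent control, above the screen mean plus 3 SD, about 149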). To be noted: 3 h, at 10 µM, stronger effect = higher value.
A short description of assay [5]: modulators of AGP1-GFP expression in yeast TOR pathway, primary screen, cell-based, multiplex flow cytometry, S. cerevisiae (AID 1887;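 active = GFP signal above the screen-wide mean plus 3 SD, that is over about 124.5% of the solvent control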;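 also: AGP1-GFP fusion strain of S. cerevisiae within a five-strain barcoded multiplex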). To be noted: 3 h, at 10 µM, stronger effect = higher value.
Assay [6] is described as follows: inhibitors of CD8+ T cell-vesicle binding, pilot screen, LFA-1/ICAM-1 modulator project, MLPCN validation set, flow cytometry (AID 2523;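 active = response below a set limit, under 55% cells CD8-positive and vesicle-bound, and CD8 cells' 90th-percentile brightness under 279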;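 as to vesicle binding response: mean PE anti-B7-1 fluorescence of CD8+ cells relative to row control; 100% = QL9-loaded vesicles with DMSO vehicle in the same plate row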). To be noted: 2C mouse CD8+ T cells, at 7 µM, stronger effect = lower value; double positive events: measured here: CD8+/vesicle+ event percentage.
Assay [7] deals with Integrin beta-1 (Homo sapiens) + Integrin alpha-4 (Homo sapiens) (UniProt P13612+P05556). Description: inhibition of HUTS-21 binding to VLA-4, pilot screen, VLA-4 allosteric modulator project, U937 cells, HUTS-21 mAb, flow cytometry, validation set (AID 2674;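 active = inhibition above 50%, about 3 SD of the validation set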;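 also: antibody binding induced by the VLA-4 ligand LDV present at three times its Kd; 0% = LDV ligand with antibody and no compound and 100% = antibody without LDV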). Conditions: HUTS-21 LIBS mAb binding, at 6.7 µM, stronger effect = higher value, binding induced by LDV ligand.
Integrin beta-1 (Homo sapiens) + Integrin alpha-4 (Homo sapiens), sequence (P05556 whole entry, looked up): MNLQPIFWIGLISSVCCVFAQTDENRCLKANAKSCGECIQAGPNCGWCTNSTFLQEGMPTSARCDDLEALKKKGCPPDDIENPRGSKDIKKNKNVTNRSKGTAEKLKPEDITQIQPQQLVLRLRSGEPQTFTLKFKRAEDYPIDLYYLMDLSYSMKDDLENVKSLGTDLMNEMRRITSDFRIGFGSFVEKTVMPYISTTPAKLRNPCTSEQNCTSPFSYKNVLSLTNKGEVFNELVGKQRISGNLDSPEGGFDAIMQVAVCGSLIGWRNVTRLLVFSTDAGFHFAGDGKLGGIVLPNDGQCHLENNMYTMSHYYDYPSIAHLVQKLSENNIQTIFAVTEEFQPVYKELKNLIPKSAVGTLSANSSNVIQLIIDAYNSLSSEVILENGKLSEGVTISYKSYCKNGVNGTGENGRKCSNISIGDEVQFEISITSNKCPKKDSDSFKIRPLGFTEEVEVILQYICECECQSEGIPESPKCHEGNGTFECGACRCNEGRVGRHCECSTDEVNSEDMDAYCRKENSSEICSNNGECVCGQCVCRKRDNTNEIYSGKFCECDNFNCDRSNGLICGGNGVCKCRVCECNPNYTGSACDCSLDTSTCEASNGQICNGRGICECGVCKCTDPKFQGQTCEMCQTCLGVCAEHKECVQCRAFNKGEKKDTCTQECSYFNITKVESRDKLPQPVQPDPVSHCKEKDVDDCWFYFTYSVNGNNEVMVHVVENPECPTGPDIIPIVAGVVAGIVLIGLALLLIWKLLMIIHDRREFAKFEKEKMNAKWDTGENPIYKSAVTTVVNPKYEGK
Integrin beta-1 (Homo sapiens) + Integrin alpha-4 (Homo sapiens), sequence (P13612 whole entry, looked up): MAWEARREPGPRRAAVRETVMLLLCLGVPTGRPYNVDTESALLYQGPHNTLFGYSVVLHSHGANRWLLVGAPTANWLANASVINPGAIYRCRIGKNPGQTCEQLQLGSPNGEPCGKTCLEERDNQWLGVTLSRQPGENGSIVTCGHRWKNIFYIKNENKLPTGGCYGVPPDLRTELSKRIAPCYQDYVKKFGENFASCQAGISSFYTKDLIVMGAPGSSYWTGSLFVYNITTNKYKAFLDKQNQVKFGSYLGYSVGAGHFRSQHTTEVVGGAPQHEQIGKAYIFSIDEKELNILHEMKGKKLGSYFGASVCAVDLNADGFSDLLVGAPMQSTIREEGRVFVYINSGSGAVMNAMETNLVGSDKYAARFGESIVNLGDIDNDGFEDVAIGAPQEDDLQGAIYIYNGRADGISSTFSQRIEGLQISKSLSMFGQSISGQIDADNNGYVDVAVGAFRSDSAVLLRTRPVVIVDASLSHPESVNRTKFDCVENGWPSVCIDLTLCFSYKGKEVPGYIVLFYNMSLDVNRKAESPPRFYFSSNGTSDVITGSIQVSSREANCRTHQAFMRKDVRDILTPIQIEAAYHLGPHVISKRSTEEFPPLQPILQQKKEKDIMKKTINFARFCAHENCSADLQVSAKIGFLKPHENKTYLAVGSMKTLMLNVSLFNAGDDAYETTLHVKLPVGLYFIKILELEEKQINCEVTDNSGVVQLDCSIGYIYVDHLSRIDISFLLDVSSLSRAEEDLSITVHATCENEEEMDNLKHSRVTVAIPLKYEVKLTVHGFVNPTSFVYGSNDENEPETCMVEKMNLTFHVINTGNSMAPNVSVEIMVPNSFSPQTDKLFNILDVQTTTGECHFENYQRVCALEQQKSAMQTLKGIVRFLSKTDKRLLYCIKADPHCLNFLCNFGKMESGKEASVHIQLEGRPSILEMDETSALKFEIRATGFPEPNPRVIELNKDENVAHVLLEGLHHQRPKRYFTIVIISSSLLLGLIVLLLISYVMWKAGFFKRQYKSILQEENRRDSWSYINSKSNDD
Assay [8] is described as follows: superoxide lowering in aged yeast cells, pilot screen, validation compound set (AID 2706;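 active = superoxide response below 65% of plate, a cut near 3 SD across the whole screen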;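 also: yeast exposed to compound for one week at 30 degrees C before staining; 100% = mean of all compound wells on the same plate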). To be noted: S. cerevisiae aging, superoxide DHE fluorescence; at 10 µM; stronger effect = lower value.
For assay [9], the target named is Beta-adrenergic receptor kinase 1 (Homo sapiens) (UniProt P25098). Description: GRK2 binders displacing RNA aptamer, biochemical, validation, human GRK2, bead flow cytometry (AID 488806). Conditions: bead-bound GRK2, FAM-aptamer displacement, at 10 µM, stronger effect = higher value.
Beta-adrenergic receptor kinase 1 (Homo sapiens), sequence (P25098 whole entry, looked up): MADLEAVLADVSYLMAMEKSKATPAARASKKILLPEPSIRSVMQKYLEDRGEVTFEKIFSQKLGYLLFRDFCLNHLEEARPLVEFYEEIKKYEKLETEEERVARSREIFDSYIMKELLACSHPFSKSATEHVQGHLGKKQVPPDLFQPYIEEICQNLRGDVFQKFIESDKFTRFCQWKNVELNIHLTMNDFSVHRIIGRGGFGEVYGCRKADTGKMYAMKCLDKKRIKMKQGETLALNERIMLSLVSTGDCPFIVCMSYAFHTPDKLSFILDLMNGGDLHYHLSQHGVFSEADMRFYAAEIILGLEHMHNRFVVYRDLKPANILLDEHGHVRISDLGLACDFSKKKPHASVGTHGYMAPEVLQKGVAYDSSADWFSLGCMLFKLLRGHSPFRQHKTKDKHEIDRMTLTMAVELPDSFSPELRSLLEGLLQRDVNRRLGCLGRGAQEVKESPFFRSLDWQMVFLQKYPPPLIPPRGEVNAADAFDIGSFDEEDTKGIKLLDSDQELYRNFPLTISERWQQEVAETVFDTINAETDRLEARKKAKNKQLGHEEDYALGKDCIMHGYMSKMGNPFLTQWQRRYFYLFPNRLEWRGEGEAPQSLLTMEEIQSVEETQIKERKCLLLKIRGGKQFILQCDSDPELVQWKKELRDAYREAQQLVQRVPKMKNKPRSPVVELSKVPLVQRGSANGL
Assay [10] deals with Beta-2 adrenergic receptor (Homo sapiens) (UniProt P07550). In words: beta2AR agonists driving receptor internalization, pilot screen, cell-based, FAP fluorogen, flow cytometry, validation set (AID 504459;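 active = percent response above 42, roughly 3 SD of non-fluorescent test compounds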;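 also: agonist-driven loss of surface beta2AR via internalization measured by FAP dye flow cytometry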). Conditions: Am2.2-beta2AR cells, FAP surface receptor flow cytometry; at 10 µM; stronger effect = higher value.
Beta-2 adrenergic receptor (Homo sapiens), sequence (P07550 whole entry, looked up): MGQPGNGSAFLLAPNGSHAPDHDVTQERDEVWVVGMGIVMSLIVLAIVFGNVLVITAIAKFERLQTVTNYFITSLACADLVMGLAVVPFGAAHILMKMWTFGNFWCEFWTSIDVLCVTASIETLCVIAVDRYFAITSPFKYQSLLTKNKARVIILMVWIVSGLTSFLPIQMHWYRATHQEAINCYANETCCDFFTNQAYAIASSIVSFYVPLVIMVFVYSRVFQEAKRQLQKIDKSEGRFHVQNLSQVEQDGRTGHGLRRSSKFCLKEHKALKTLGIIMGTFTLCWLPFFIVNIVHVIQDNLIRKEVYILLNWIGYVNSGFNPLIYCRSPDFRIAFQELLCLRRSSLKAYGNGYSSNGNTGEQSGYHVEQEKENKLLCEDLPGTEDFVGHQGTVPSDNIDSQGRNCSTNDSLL
Assay [11] has as its target AP-2 complex subunit beta (Homo sapiens) (UniProt P63010). Description: inhibitors of arrestin peptide binding to AP2, pilot screen, biochemical, validation set, GST-AP2 beads, flow cytometry (AID 504541;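 active = inhibition above 54%, about 3 SD of non-fluorescent compounds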;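 also: AP2 carries R879A mutation and is captured from E. coli lysate; bead-bound FITC arrestin peptide fluorescence measuring arrestin peptide binding to AP2; 0% = DMSO wells and 100% = excess unlabeled arrestin peptide control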). Conditions: FITC arrestin peptide, at 10 µM, stronger effect = higher value, AP2 beta2 appendage fragment, R879A mutant.
A short description of assay [12]: yeast V-ATPase proton transport modulators, S. cerevisiae, pHLuorin, HTS validation (AID 504600; in the data active = response above about 15%;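 also: plate controls were DMSO for no effect and reference compound for full effect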). Conditions: S. cerevisiae pHLuorin cytosolic pH, at 10 µM, stronger effect = higher value.
Assay [13] relates to anti-desmoglein-3 scFv antibody binding to human DSG3. Description: inhibitors of anti-DSG3 scFv binding to DSG3, pilot screen, biochemical, validation compound set, bead-based, flow cytometry (AID 588368;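 active = binding below the plate cutoff, the plate median minus 3 SD, with a reading above zero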;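 also: signal is the median channel fluorescence of bead-bound GFP antibody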). To be noted: Protein G beads, DSG3-Fc, scFv-GFP binding, at 10 µM, stronger effect = lower value.
Assay [14] in a line: inhibitors of fungal efflux pumps CDR1, CDR2, MDR1, pilot screen, validation compound set, multiplex, phenotypic (AID 588506;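 active = efflux inhibition above 0.42, the validation set average plus 4 SD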;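 also: Nile Red retained in cells so higher fluorescence means more efflux inhibition; 0 = negative control wells and 1 = enniatin B 25 µM full block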). To be noted: S. cerevisiae pump-expressing triplex, Nile Red efflux flow cytometry; at 10 µM; stronger effect = higher value; the pumps come from Candida albicans.
Assay [15] deals with ATP-binding cassette sub-family B member 6 (Homo sapiens) (UniProt Q9NP58). Description: ABCB6 transporter inhibitors, pilot screen, K562-ABCB6 cells, flow cytometry, validation set (AID 588550;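 active = inhibition above the screen-wide mean plus 3 SD, about 51%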;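 also: 0% = DMSO wells and 100% = benzethonium chloride 70 µM positive control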). Conditions: K562-ABCB6 porphyrin accumulation, 1 h, at 10 µM, stronger effect = higher value.
ATP-binding cassette sub-family B member 6 (Homo sapiens), sequence (Q9NP58 whole entry, looked up): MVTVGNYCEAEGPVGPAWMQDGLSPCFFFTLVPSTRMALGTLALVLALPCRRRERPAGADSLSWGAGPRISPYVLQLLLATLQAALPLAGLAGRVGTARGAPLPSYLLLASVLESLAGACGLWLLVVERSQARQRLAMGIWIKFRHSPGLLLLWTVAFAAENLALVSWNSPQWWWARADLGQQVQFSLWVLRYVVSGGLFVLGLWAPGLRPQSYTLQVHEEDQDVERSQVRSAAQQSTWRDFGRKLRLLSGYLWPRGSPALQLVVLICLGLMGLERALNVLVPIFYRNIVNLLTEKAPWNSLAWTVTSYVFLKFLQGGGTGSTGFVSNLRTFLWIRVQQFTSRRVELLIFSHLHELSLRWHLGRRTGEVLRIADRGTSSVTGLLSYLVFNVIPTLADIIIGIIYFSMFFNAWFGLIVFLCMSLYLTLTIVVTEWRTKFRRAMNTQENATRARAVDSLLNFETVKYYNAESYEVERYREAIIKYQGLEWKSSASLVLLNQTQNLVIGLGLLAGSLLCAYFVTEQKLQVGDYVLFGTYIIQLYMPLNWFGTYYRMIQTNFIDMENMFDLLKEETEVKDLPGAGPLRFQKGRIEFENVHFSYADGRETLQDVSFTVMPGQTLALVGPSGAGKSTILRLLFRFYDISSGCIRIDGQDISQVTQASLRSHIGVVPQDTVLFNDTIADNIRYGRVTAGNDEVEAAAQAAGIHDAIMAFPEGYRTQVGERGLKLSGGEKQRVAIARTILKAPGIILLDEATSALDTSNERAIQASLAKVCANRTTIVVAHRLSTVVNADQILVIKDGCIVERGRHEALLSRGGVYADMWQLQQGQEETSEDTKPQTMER
Assay [16] can be described thus: promoters of myeloid differentiation in arrested cells, primary screen, cell-based, GFP/MAC1 double positive, flow cytometry, validation set (AID 588685;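 active = differentiation response of at least 50%, scaled between solvent and reference control, from cells with both markers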;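 also: compound exposure lasts four days before antibody staining and flow analysis; 0% = DMSO wells and 100% = 5 µM fulvestrant positive control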). To be noted: ER-HoxA9 marrow cells, stronger effect = higher value, normalized: vehicle 0, fulvestrant 100.

Records with an inconclusive call do not appear. Activity calls are given as the source filed them.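 The calls were made as follows, unless noted: active = aptamer binding inhibition above 30%, about 3 SD of noise from non-fluorescent compounds; inactive = inhibition at or below 30%.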

AP-2 complex subunit beta (Homo sapiens), sequence (P63010 whole entry, looked up, the tested form may be a part, one chain of several): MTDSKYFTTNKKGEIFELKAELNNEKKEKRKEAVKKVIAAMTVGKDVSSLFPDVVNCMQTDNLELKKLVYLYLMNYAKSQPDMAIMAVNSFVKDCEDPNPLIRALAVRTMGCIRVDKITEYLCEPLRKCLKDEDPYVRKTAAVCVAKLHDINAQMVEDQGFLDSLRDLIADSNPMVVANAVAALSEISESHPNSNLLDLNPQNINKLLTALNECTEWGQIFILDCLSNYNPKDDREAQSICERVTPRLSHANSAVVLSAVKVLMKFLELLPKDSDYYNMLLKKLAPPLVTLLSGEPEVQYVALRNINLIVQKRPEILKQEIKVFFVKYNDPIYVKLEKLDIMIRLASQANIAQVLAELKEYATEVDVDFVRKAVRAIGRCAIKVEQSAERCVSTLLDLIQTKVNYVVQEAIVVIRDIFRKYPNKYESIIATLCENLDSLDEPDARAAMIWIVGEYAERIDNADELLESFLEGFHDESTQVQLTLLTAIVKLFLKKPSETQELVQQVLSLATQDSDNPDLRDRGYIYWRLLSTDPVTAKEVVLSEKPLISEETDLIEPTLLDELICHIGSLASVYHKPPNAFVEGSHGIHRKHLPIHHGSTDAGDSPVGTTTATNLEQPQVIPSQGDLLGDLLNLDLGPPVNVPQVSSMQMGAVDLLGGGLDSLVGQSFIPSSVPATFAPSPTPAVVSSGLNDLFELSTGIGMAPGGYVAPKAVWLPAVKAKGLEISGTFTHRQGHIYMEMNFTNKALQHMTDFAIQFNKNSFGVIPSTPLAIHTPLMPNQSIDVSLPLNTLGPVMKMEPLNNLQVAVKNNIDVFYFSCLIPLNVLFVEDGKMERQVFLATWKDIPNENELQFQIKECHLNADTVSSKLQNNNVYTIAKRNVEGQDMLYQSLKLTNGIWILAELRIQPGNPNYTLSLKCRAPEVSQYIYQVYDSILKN

`Cc1nc2ccccc2n1CC(O)Cn1c2ccccc2c2ccccc21` (stereo not drawn): the percent of DMSO control GFP in [1] was 90.9% (inactive). In addition, the figures for the GFP response vs DMSO in [2] and in [4] were 115% (inactive) and 78.7% (inactive), respectively. The percent response of DMSO control in assay [3] was 101% (inactive). The GFP response, % of DMSO in [5] is 91.9% (inactive). For the same compound, the double positive events in [6] came out at 62.2%. In addition, the vesicle binding response in assay [6] is 174% (inactive). For the same compound, the inhibition in [7] is 4.52% (inactive); in assay [11], -4.66% (inactive); in assay [15] it was 9% (inactive). Moreover, the superoxide response (% of plate) in assay [8] was 97.8% (inactive). Moreover, the aptamer binding inhibition in assay [9] is 2% (inactive). In addition, the response is 8.04% (inactive) in assay [10] and -1.44% (inactive) in assay [12]. Also, in assay [13], the binding (% of control) was 104% (inactive). Besides, the efflux inhibition (fraction of control) in assay [14] was 0.19 (inactive). Moreover, the differentiation response in [16] was -1.64% (inactive).
Take `CCOC(=O)C1C(=O)OC2(CCOC(C)(C)C2)C1C(=O)OCC` (stereo not drawn): in [1], the percent of DMSO control GFP is 109% (inactive). For the same compound, the figures for the GFP response vs DMSO in [2] and in assay [4] were 108% (inactive) and 125% (inactive), respectively. Moreover, the percent response of DMSO control in [3] is 102% (inactive). Besides, the GFP response, % of DMSO in assay [5] was 108% (inactive). The double positive events in assay [6] was 70.8%. Further, the vesicle binding response in assay [6] was 8780% (inactive). Also, the figures for the inhibition in [7], in assay [11] and in [15] were 10.5% (inactive), -2.89% (inactive) and 6% (inactive), respectively. In addition, the superoxide response (% of plate) in [8] was 102% (inactive). The aptamer binding inhibition in assay [9] was 5% (inactive). The results for the response in assay [10] and in assay [12] were 16.1% (inactive) and -6.07% (inactive), respectively. Further, the binding (% of control) in assay [13] is 102% (inactive). Further, the efflux inhibition (fraction of control) in assay [14] was 0.15 (inactive). In addition, the differentiation response in assay [16] was -4% (inactive).
For the compound `CC(=O)N(C(C)=O)c1nc2nc(C)cc(C)n2n1`, the percent of DMSO control GFP in assay [1] was 94.6% (inactive). Also, the results for the GFP response vs DMSO in assay [2] and in [4] were 133% (inactive) and 86.4% (inactive), respectively. For the same compound, the percent response of DMSO control in assay [3] was 110% (inactive). The GFP response, % of DMSO in assay [5] is 107% (inactive). This compound registered a double positive events in assay [6] of 67.9%. Also, the vesicle binding response in assay [6] was 236% (inactive). In addition, the results for the inhibition in assay [7], in assay [11] and in assay [15] were 0.64% (inactive), -10.8% (inactive) and 11% (inactive), respectively. Further, the superoxide response (% of plate) in assay [8] was 98.5% (inactive). In [9], the aptamer binding inhibition was 6% (inactive). Further, the results for the response in [10] and in assay [12] were -13.9% (inactive) and -0.39% (inactive), respectively. In assay [13], the binding (% of control) was 102% (inactive). Besides, the efflux inhibition (fraction of control) in [14] was -0.13 (inactive). Further, the differentiation response in assay [16] was -6.55% (inactive).
Turning to `Cc1ccnc(NS(=O)(=O)c2ccc(N)cc2)n1`, in [1], the percent of DMSO control GFP is 102% (inactive). Moreover, the figures for the GFP response vs DMSO in assay [2] and in [4] were 99.7% (inactive) and 102% (inactive), respectively. For the same compound, the percent response of DMSO control in [3] was 106% (inactive). Besides, the GFP response, % of DMSO in assay [5] is 111% (inactive). The compound also had a double positive events in [6] of 63.6%. Also, in assay [6], the vesicle binding response is 203% (inactive). For the same compound, the inhibition in assay [7] is 19% (inactive); in assay [11] it was -0.12% (inactive); in assay [15], -3% (inactive). The superoxide response (% of plate) in assay [8] was 92.2% (inactive). In addition, the aptamer binding inhibition in [9] is -1% (inactive). Moreover, the response was 5.51% (inactive) in [10] and -1.12% (inactive) in assay [12]. In addition, the binding (% of control) in [13] was 94% (inactive). The efflux inhibition (fraction of control) in assay [14] is -0.3 (inactive). The differentiation response in assay [16] was 1.28% (inactive).
